The entries come from a sample that favours the strongest signals as a whole.
What was measured:
Assay in all cases: glycan array binding signal (z-score within array); higher = stronger binding
Conditions in all cases: glycan notation: IUPAC condensed, linker removed
[1] = biological target: Fuc(a1-2)Gal(b1-3)GlcNAc(b1-3)GalNAc
In short: (§1)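 Glycan array binding is given as a within-array Z-score, which can be read as non-binding when negative. The arrays, 3228 of them, came from the Consortium for Functional Glycomics database and were retained only where the protein sequence was available. Z-scores were averaged across arrays of the same protein sequence at different concentrations or buffers and across linkers.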

[2] = biological target: Fuc(a1-2)Gal(b1-3)[Fuc(a1-4)]GlcNAc
In short: as §1

[3] = biological target: Fuc(a1-2)Gal(b1-4)GlcNAc(b1-6)GalNAc
In short: as §1

[4] = biological target: Fuc(a1-2)Gal(b1-4)[Fuc(a1-3)]GlcNAc(b1-3)Gal(b1-4)[Fuc(a1-3)]GlcNAc(b1-3)Gal(b1-4)[Fuc(a1-3)]GlcNAc
In short: as §1

[5] = biological target: Fuc(a1-2)[Gal(a1-3)]Gal(b1-3)GlcNAc
In short: as §1

[6] = biological target: Fuc(a1-2)[Gal(a1-3)]Gal(b1-4)GlcNAc
In short: as §1

[7] = biological target: Fuc(a1-2)[Gal(a1-3)]Gal(b1-4)[Fuc(a1-3)]GlcNAc
In short: as §1

[8] = biological target: Fuc(a1-2)[GalNAc(a1-3)]Gal(b1-4)GlcNAc(b1-2)Man
In short: as §1

[9] = biological target: Fuc(a1-2)[GalNAc(b1-3)]Gal
In short: as §1

[10] = biological target: Fuc(a1-3)[Gal(b1-4)]GlcNAc(b1-3)GalNAc
In short: as §1

Gal(a1-3)Gal(b1-3)GlcNAc = biological target: Gal(a1-3)Gal(b1-3)GlcNAc
In short: as §1

[11] = biological target: Gal(a1-3)Gal(b1-4)[Fuc(a1-3)]GlcNAc
In short: as §1

Gal(b1-3)Gal = biological target: Gal(b1-3)Gal
In short: as §1

Gal(b1-3)GlcNAc = biological target: Gal(b1-3)GlcNAc
In short: as §1

[12] = biological target: Gal(b1-3)GlcNAc(b1-3)Gal(b1-4)GlcNAc(b1-2)[Gal(b1-3)GlcNAc(b1-3)Gal(b1-4)GlcNAc(b1-6)]Man(a1-6)[Gal(b1-3)GlcNAc(b1-3)Gal(b1-4)GlcNAc(b1-2)Man(a1-3)]Man(b1-4)GlcNAc(b1-4)[Fuc(a1-6)]GlcNAc
In short: as §1

[13] = biological target: Gal(b1-3)GlcNAc(b1-3)Gal(b1-4)GlcNAc(b1-6)[Gal(b1-3)GlcNAc(b1-3)]Gal(b1-4)Glc
In short: as §1

Gal(b1-4)Gal = biological target: Gal(b1-4)Gal
In short: as §1

[14] = biological target: Gal(b1-4)GlcNAc(b1-2)Man(a1-3)[Gal(b1-4)GlcNAc(b1-2)Man(a1-6)]Man(b1-4)GlcNAc(b1-4)[Fuc(a1-6)]GlcNAc
In short: as §1

[15] = biological target: Gal(b1-4)GlcNAc(b1-2)Man(a1-3)[Gal(b1-4)GlcNAc(b1-2)Man(a1-6)][GlcNAc(b1-4)]Man(b1-4)GlcNAc(b1-4)[Fuc(a1-6)]GlcNAc
In short: as §1

[16] = biological target: Gal(b1-4)GlcNAc(b1-2)[Gal(b1-4)GlcNAc(b1-4)]Man(a1-3)[GlcNAc(b1-4)][Gal(b1-4)GlcNAc(b1-2)Man(a1-6)]Man(b1-4)GlcNAc(b1-4)GlcNAc
In short: as §1

[17] = biological target: Gal(b1-4)GlcNAc(b1-2)[Gal(b1-4)GlcNAc(b1-6)]Man(a1-6)[GlcNAc(b1-4)][Gal(b1-4)GlcNAc(b1-2)[Gal(b1-4)GlcNAc(b1-4)]Man(a1-3)]Man(b1-4)GlcNAc(b1-4)[Fuc(a1-6)]GlcNAc
In short: as §1

[18] = biological target: Gal(b1-4)GlcNAc(b1-3)Gal(b1-4)GlcNAc(b1-2)Man(a1-3)[Gal(b1-4)GlcNAc(b1-3)Gal(b1-4)GlcNAc(b1-2)Man(a1-6)]Man(b1-4)GlcNAc(b1-4)[Fuc(a1-6)]GlcNAc
In short: as §1

[19] = biological target: Gal(b1-4)GlcNAc(b1-3)Gal(b1-4)GlcNAc(b1-3)Gal(b1-4)GlcNAc(b1-3)Gal(b1-4)GlcNAc(b1-2)Man(a1-3)[Gal(b1-4)GlcNAc(b1-3)Gal(b1-4)GlcNAc(b1-3)Gal(b1-4)GlcNAc(b1-3)Gal(b1-4)GlcNAc(b1-2)Man(a1-6)]Man(b1-4)GlcNAc(b1-4)GlcNAc
In short: as §1

[20] = biological target: Gal(b1-4)GlcNAc(b1-3)Gal(b1-4)GlcNAc(b1-3)Gal(b1-4)GlcNAc(b1-3)Gal(b1-4)GlcNAc(b1-2)Man(a1-3)[Gal(b1-4)GlcNAc(b1-3)Gal(b1-4)GlcNAc(b1-3)Gal(b1-4)GlcNAc(b1-3)Gal(b1-4)GlcNAc(b1-2)Man(a1-6)]Man(b1-4)GlcNAc(b1-4)[Fuc(a1-6)]GlcNAc
In short: as §1

[21] = biological target: Gal(b1-4)GlcNAc(b1-3)Gal(b1-4)GlcNAc(b1-3)Gal(b1-4)GlcNAc(b1-3)Gal(b1-4)GlcNAc(b1-3)Gal(b1-4)GlcNAc(b1-2)Man(a1-3)[Gal(b1-4)GlcNAc(b1-3)Gal(b1-4)GlcNAc(b1-3)Gal(b1-4)GlcNAc(b1-3)Gal(b1-4)GlcNAc(b1-3)Gal(b1-4)GlcNAc(b1-2)Man(a1-6)]Man(b1-4)GlcNAc(b1-4)[Fuc(a1-6)]GlcNAc
In short: as §1

[22] = biological target: Gal(b1-4)GlcNAc(b1-3)Gal(b1-4)GlcNAc(b1-3)Gal(b1-4)GlcNAc(b1-3)Gal(b1-4)GlcNAc(b1-3)Gal(b1-4)GlcNAc(b1-2)[Gal(b1-4)GlcNAc(b1-3)Gal(b1-4)GlcNAc(b1-3)Gal(b1-4)GlcNAc(b1-3)Gal(b1-4)GlcNAc(b1-3)Gal(b1-4)GlcNAc(b1-6)]Man(a1-6)[Gal(b1-4)GlcNAc(b1-3)Gal(b1-4)GlcNAc(b1-3)Gal(b1-4)GlcNAc(b1-3)Gal(b1-4)GlcNAc(b1-3)Gal(b1-4)GlcNAc(b1-2)Man(a1-3)]Man(b1-4)GlcNAc(b1-4)[Fuc(a1-6)]GlcNAc
In short: as §1

[23] = biological target: Gal(b1-4)GlcNAc(b1-3)GalNAc
In short: as §1

Gal3S6S(b1-4)GlcNAc6S = biological target: Gal3S6S(b1-4)GlcNAc6S
In short: as §1

B1: AFL5 (Aspergillus fumigatus), Q4WB00 (protein)
chain: MDNFMEMTKKLGHQPELLRLRALDATYDDALEGKLVVAPLDMSEPGKKILDSGTADGTWLRNVRSKQSVPHDYYGSDVEGELFPKDPDGITYFAHSFKDPWPQQYLGFFDLVHIRGSLAGSAPEGPAPVIQNLTTLLKPGGWVQLMEMNAFSPPPNGPAMTDFAKMASEMFTGIGVGDFANNNKSMLEDAGLKNVQEKRVIVNLGKKAKPELHDQSIHGVTGPIVPLTSVARTVKSSFTGEQLDALPARVKEELETEGGQVEMIIAFGQKA
glycan array binding signal (z-score) [1]: -0.31
glycan array binding signal (z-score) [2]: -0.036
glycan array binding signal (z-score) [3]: -0.782
glycan array binding signal (z-score) [4]: -0.555
glycan array binding signal (z-score) [5]: -0.252
glycan array binding signal (z-score) [6]: -0.456
glycan array binding signal (z-score) [7]: -0.109
glycan array binding signal (z-score) [8]: -0.322
glycan array binding signal (z-score) [9]: -0.258
glycan array binding signal (z-score) [10]: -0.016
glycan array binding signal (z-score) (Gal(a1-3)Gal(b1-3)GlcNAc): -0.285
glycan array binding signal (z-score) [11]: 21.5
glycan array binding signal (z-score) (Gal(b1-3)Gal): -0.063
glycan array binding signal (z-score) (Gal(b1-3)GlcNAc): -0.272
glycan array binding signal (z-score) [12]: 1.17
glycan array binding signal (z-score) [13]: -0.412
glycan array binding signal (z-score) (Gal(b1-4)Gal): -0.502
glycan array binding signal (z-score) [14]: 0.004
glycan array binding signal (z-score) [15]: -0.411
glycan array binding signal (z-score) [16]: -0.134
glycan array binding signal (z-score) [17]: 3.2
glycan array binding signal (z-score) [18]: 1.35
glycan array binding signal (z-score) [19]: 0.075
glycan array binding signal (z-score) [20]: 1.69
glycan array binding signal (z-score) [21]: 1.46
glycan array binding signal (z-score) [22]: 1.6
glycan array binding signal (z-score) [23]: -0.561
glycan array binding signal (z-score) (Gal3S6S(b1-4)GlcNAc6S): 0.29
